In PubChem BioAssay (NCI):
Compounds without any hit were thinned out: in the full panel of roughly 83,000, 20% have a hit.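 How to read the values: 0–100, growth inhibition (40 = 60% inhibited); 0, no net growth; -100 to 0, cell death (-40 = 40% of starting cells died; -100 = all dead).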 The source made the active and inactive calls. How the source made its calls: active means growth percent below 10; inactive means the rest.

Assays:
Experiment in all cases: NCI-60 one-dose screen, 48 h (100 = growth as untreated, 0 = no growth, -100 = all killed)
Conditions in all cases: 10 µM
[1] = test system: SK-MEL-2 melanoma
[2] = test system: EKVX NSCLC
[3] = test system: SN12C renal
[4] = test system: TK-10 renal
[5] = test system: ACHN renal
[6] = test system: CAKI-1 renal
[7] = test system: A498 renal
[8] = test system: CCRF-CEM leukemia
[9] = test system: MOLT-4 leukemia
[10] = test system: SR leukemia
[11] = test system: RPMI-8226 leukemia
[12] = test system: OVCAR-8 ovarian
[13] = test system: OVCAR-5 ovarian
[14] = test system: OVCAR-4 ovarian
[15] = test system: SK-OV-3 ovarian
[16] = test system: IGROV1 ovarian
[17] = test system: OVCAR-3 ovarian
[18] = test system: HS 578T breast
[19] = test system: NCI/ADR-RES ovarian
[20] = test system: UO-31 renal

Measured: growth

[O-]c1c[n+](-c2ccc(Cl)cc2)no1
inactive: [1] 102% | [2] 103% | [3] 92.9% | [4] 116% | [5] 106% | [6] 108% | [7] 98.7% | [8] 111% | [9] 102% | [10] 97.9% | [11] 101% | [12] 106% | [13] 96.7% | [14] 82.1% | [15] 105% | [16] 80.7% | [17] 104% | [18] 101% | [19] 103%

COc1ccc(-c2ccccc2)cc1C(=O)c1ccc(-c2ccccc2)cc1
inactive: [1] 58.9% | [2] 88.8% | [3] 96.6% | [20] 60.6% | [4] 88.3% | [5] 105% | [6] 52.2% | [7] 93.6% | [9] 65.9% | [10] 23.8% | [12] 93.1% | [13] 87.8% | [14] 96.3% | [15] 76.6% | [16] 63.5% | [17] 60.9% | [18] 81.5% | [19] 41.2%

CC(=O)OC1Oc2ccccc2-c2oc(=O)c(-c3ccc(F)cc3)cc21 (stereo not drawn)
active: [7] -16.1% | [18] -26.6%
inactive: [1] 86.2% | [2] 34.2% | [3] 88.3% | [4] 92.9% | [5] 104% | [6] 93.1% | [8] 91.5% | [9] 88.6% | [10] 65.3% | [11] 90.8% | [12] 77.7% | [13] 104% | [14] 88.6% | [15] 92.6% | [16] 59.8% | [17] 110% | [19] 96.4%

Cc1cc(=O)oc2cc(OCc3cn(CC(O)CO)nn3)ccc12 (stereo not drawn)
active: [7] -3.54%
inactive: [1] 115% | [2] 97% | [3] 102% | [4] 105% | [5] 105% | [6] 109% | [8] 92.5% | [9] 98.6% | [10] 97.9% | [11] 92.9% | [12] 103% | [13] 113% | [14] 116% | [15] 100% | [16] 107% | [17] 117% | [18] 27% | [19] 105%

COc1ccc(-c2nnc(N3CCN(C(=O)CN4CCN(c5ccc(Cl)cc5)CC4)CC3)nc2-c2ccc(OC)cc2)cc1
inactive: [1] 65.7% | [2] 45.4% | [3] 57.5% | [4] 90.6% | [5] 85% | [7] 73.7% | [8] 47.2% | [10] 54.2% | [12] 66.1% | [13] 114% | [14] 61.5% | [15] 102% | [16] 62.7% | [17] 73.1% | [18] 72.2% | [19] 81.8%
active: [9] 8.77% | [11] -44.9%

COc1cc([C@@H]2c3cc4c(cc3[C@H](SC(=N)N)[C@H]3COC(=O)[C@H]23)OCO4)cc(OC)c1OC
active: [6] 5.13% | [8] 4.96% | [11] 8.62% | [15] -4.1% | [16] -0.422% | [17] 1.61% | [19] -0.709%
inactive: [1] 30.8% | [2] 33.2% | [3] 27.3% | [20] 29.3% | [4] 72.4% | [7] 48.2% | [9] 26% | [10] 14.1% | [12] 23.5% | [13] 28.2% | [18] 34.2%

Clc1cc(Cl)c(Cl)c(-c2nc(-c3cccnc3)cs2)c1
active: [10] 9.83%
inactive: [1] 99.3% | [2] 93.2% | [3] 94.2% | [4] 82.6% | [5] 61.5% | [6] 48.7% | [7] 104% | [8] 62.6% | [9] 56.9% | [11] 40% | [12] 78.8% | [13] 79.6% | [14] 68.7% | [15] 102% | [16] 49.6% | [17] 71.7% | [18] 98.9% | [19] 85.1%

C/C(=N/NC(=O)c1sc(=S)n(C)c1N)c1cc2cc(Cl)ccc2o1
inactive: [1] 98.9% | [2] 98.5% | [3] 90.8% | [4] 101% | [5] 96% | [6] 117% | [8] 81.8% | [9] 76.5% | [10] 98.7% | [11] 87.3% | [12] 14.3% | [13] 101% | [14] 117% | [15] 102% | [16] 51.6% | [17] 110% | [19] 104%
active: [7] -3.76% | [18] 5.99%

COc1ccc(-c2n/c(=C\c3c(O)[nH]c4ccccc34)cc3c2=Nc2ccccc2-3)cc1
inactive: [1] 84.5% | [2] 72.4% | [3] 91.6% | [4] 97.5% | [5] 98.7% | [6] 71.6% | [7] 56.2% | [11] 24.7% | [12] 20.1% | [13] 89.1% | [15] 93.5% | [16] 85.6% | [18] 80.7%
active: [9] 2.65% | [10] 6.48% | [14] 5.98% | [19] 5.95%

CC(=O)Nc1nc(C)c(C(=O)NNC=O)s1
inactive: [1] 62.7% | [2] 101% | [3] 98.7% | [20] 100% | [5] 108% | [6] 109% | [7] 104% | [8] 101% | [9] 98.1% | [10] 105% | [11] 118% | [12] 102% | [13] 108% | [14] 118% | [15] 141% | [16] 13% | [17] 98.6% | [18] 77% | [19] 104%

N#CC1C=Cc2c(ccc3ccccc23)N1C(=O)c1ccccc1 (stereo not drawn)
active: [7] -7.88% | [15] 4.99% | [17] -56.5% | [18] -8.86% | [19] -21.8%
inactive: [1] 40.7% | [2] 17.3% | [3] 39.1% | [20] 38.2% | [4] 52.8% | [6] 20.6% | [8] 20.3% | [9] 18.9% | [10] 13.9% | [11] 38.1% | [12] 25.7% | [13] 45.4% | [14] 45.2% | [16] 26%

CNC(=O)c1cc(Oc2ccc(NC(=O)Nc3ccc(Cl)c(OC4CCCCC4)c3)c(F)c2)ccn1
inactive: [1] 55.3% | [2] 27.7% | [20] 43.1% | [4] 51.9% | [5] 29.8% | [6] 41.9% | [7] 57.5% | [8] 35.4% | [9] 24.1% | [10] 42.2% | [11] 19.9% | [12] 40.7% | [13] 88.8% | [14] 28.6% | [15] 72.8% | [16] 62.9% | [17] 33.8% | [18] 66% | [19] 47.6%

C/C(=N\NC(=O)c1sc(=S)n(C)c1N)c1cc2ccccc2o1
inactive: [1] 74.4% | [2] 64.8% | [3] 72.2% | [4] 56.6% | [5] 59.7% | [6] 50% | [7] 33.3% | [9] 35.7% | [10] 42.6% | [11] 42.5% | [12] 69.6% | [13] 74.1% | [14] 61% | [15] 133% | [16] 37.5% | [17] 65% | [18] 61.6% | [19] 49.1%

Oc1ccc(/C=N\Nc2ccccn2)c(O)c1
active: [20] -19.7% | [6] -15.3% | [8] 8.18% | [17] -2.36% | [19] 0.0991%
inactive: [1] 46.3% | [2] 33% | [3] 24.1% | [4] 61.6% | [7] 70.7% | [9] 11.2% | [10] 11.7% | [11] 26.2% | [12] 26.6% | [13] 61.4% | [14] 32.7% | [15] 32.4% | [16] 22.7% | [18] 65.8%

CCCCn1c(=O)[nH]c2c(c1=O)C(c1ccc(Cl)cc1)c1c([nH]c(=O)n(CCCC)c1=O)N2
inactive: [1] 108% | [2] 99.9% | [20] 94.9% | [4] 91.3% | [5] 105% | [6] 95.6% | [7] 103% | [8] 108% | [9] 104% | [10] 106% | [11] 104% | [12] 99.5% | [13] 99.5% | [14] 102% | [15] 94.7% | [16] 102% | [17] 115% | [18] 106% | [19] 98.6%

CCCC(C)c1ccc(OCCCCCCN2CCNCC2)cc1 (stereo not drawn)
inactive: [1] 79% | [2] 67.3% | [20] 78.7% | [4] 85% | [5] 49.5% | [6] 18.2% | [7] 50.5% | [12] 36.8% | [13] 80.8% | [14] 62.2% | [15] 87% | [16] 64.7% | [17] 62.6% | [18] 68.1% | [19] 54.3%
active: [8] 4.49% | [9] -27.6% | [10] -24.7% | [11] -9.35%

CC(=O)n1nc(C(=O)OC(C)(C)C)c2cc(F)c(F)cc21
inactive: [1] 100% | [2] 105% | [20] 92.6% | [4] 113% | [5] 108% | [6] 101% | [7] 104% | [8] 97.5% | [9] 95% | [10] 104% | [11] 89.1% | [12] 105% | [13] 104% | [14] 98.5% | [15] 114% | [16] 97.5% | [17] 96.8% | [18] 106% | [19] 98.3%

O=C1/C(=C/c2ccc(O)cc2O)N=C2SCCCN12
inactive: [1] 109% | [2] 96.3% | [20] 97.6% | [4] 88.4% | [5] 97.6% | [6] 97.4% | [7] 90.1% | [8] 111% | [9] 93.8% | [10] 89.8% | [11] 103% | [12] 97.5% | [13] 92.9% | [14] 97.1% | [15] 102% | [16] 101% | [17] 98.6% | [18] 105% | [19] 98.7%

CCCc1ccnc(NS(=O)(=O)c2ccc(N)cc2)n1
inactive: [1] 97.7% | [2] 58.5% | [20] 86.5% | [4] 93.4% | [5] 112% | [6] 103% | [7] 79.2% | [8] 46.4% | [9] 81.9% | [10] 72.2% | [11] 41.4% | [12] 75.2% | [13] 117% | [14] 54.7% | [15] 95.9% | [16] 96.4% | [17] 73.5% | [18] 82% | [19] 112%

O=C(O)CCCN1C(=O)NC2(C1=O)c1ccccc1-c1ccccc12
inactive: [1] 83.2% | [2] 98.3% | [20] 88.4% | [4] 90.1% | [5] 104% | [6] 98.4% | [7] 101% | [8] 96.5% | [9] 101% | [10] 100% | [11] 99.9% | [12] 97.3% | [13] 101% | [14] 106% | [15] 103% | [16] 101% | [17] 109% | [18] 93.9% | [19] 96.8%

CC(=O)/C(=C\c1ccc(Cl)cc1)c1ccccc1
inactive: [1] 39.3% | [2] 32.9% | [20] 52.2% | [4] 57.1% | [5] 29.6% | [6] 15.6% | [7] 15.7% | [8] 11.1% | [9] 11.9% | [11] 19% | [12] 15.2% | [13] 51.5% | [14] 57.7% | [15] 39.1% | [16] 28.5% | [18] 23.8% | [19] 30.7%
active: [10] 6.01% | [17] -8.06%
